Results published in a collection of fitness landscapes (doi:10.1126/science.1257360).
The full ranking holds about 140,000 sequences; the median of “enrichment ratio after two sorts for PhoP signalling” is about 0, and the highest 2% start at about 11. Only a selection was taken, and the highest values are over-represented in it overall.

B1: PhoQ; a variant is named by its letters at X, in order, P23837 (parent)
chain: MKKLLRLFFPLSLRVRFLLATAAVVLVLSLAYGMVALIGYSVSFDKTTFRLLRGESNLFYTLAKWENNKLHVELPENIDKQSPTMTLIYDENGQLLWAQRDVPWLMKMIQPDWLKSNGFHEIEADVNDTSLLLSGDHSIQQQLQEVREDDDDAEMTHSVAVNVYPATSRMPKLTIVVVDTIPVELKSSYMVWSWFIYVLSANLLLVIPLLWVAAWWSLRPIEALAKEVRELEEHNRELLNPATTRELTSLVRNLNRLLKSERERYDKYRTTLTDLTHSLKTPLXXLQXXLRSLRSEKMSVSDAEPVMLEQISRISQQIGYYLHRASMRGGTLLSRELHPVAPLLDNLTSALNKVYQRKGVNISLDISPEISFVGEQNDFVEVMGNVLDNACKYCLEFVEISARQTDEHLYIVVEDDGPGIPLSKREVIFDRGQRVDTLRPGQGVGLAVAREITEQYEGKIVAGESMLGGARMEVIFGRQHSAPKDE

Variants of: B1
Experiment: enrichment ratio after two sorts for PhoP signalling (ratio (wild type AVST 3.29)); higher = more functional
Conditions: with PhoP (E. coli)

Variant	enrichment ratio
RSCK	≤ 0.25
DWGV	≤ 0.25
FMYR	≤ 0.25
FQIQ	≤ 0.25
MCFN	4.25
AMST	12.2
NMST	≤ 0.25
DMST	≤ 0.25
HKST	≤ 0.25
TKST	15.4
AKST	6.32
YFCR	0.754
YQIY	≤ 0.25
WDCT	≤ 0.25
TGCY	8.48
QRCY	≤ 0.25
GGCY	16.1
RGCY	≤ 0.25
MGCY	29.2
MGWY	4.8
QHTT	≤ 0.25
KNTT	≤ 0.25
ERTE	≤ 0.25
QKMV	≤ 0.25

Variant	enrichment ratio
TYTC	≤ 0.25
TMSG	24.1
TMSN	12.5
NMSN	≤ 0.25
MMSN	≤ 0.25
DMSG	≤ 0.25
KMSG	≤ 0.25
PCVI	≤ 0.25
GRTV	≤ 0.25
MESS	5.15
QDSS	≤ 0.25
TESS	15
QRSS	≤ 0.25
FFSS	≤ 0.25
FVSS	≤ 0.25
NESS	≤ 0.25
QESS	19.7
QGSS	14.4
IMKM	≤ 0.25
LFRM	≤ 0.25
TWVL	≤ 0.25
WRGV	≤ 0.25
KLPK	≤ 0.25
EIYQ	≤ 0.25

Variant	enrichment ratio
MCCF	4.87
YTCF	2.21
NECF	≤ 0.25
SECF	13.9
SNCF	4.82
SQCF	11.4
STCF	15.9
SRCF	≤ 0.25
SCCF	13.7
KCCF	≤ 0.25
CTCF	≤ 0.25
MECF	≤ 0.25
PQGD	≤ 0.25
YMHS	≤ 0.25
GKRI	≤ 0.25
SAIV	3.88
ERRA	≤ 0.25
MTCF	1.4
TTCF	17.7
LTCF	≤ 0.25
IHTH	≤ 0.25
LQWA	≤ 0.25
TAMY	17.4
NAMY	≤ 0.25

Variant	enrichment ratio
TAME	15.7
KAME	≤ 0.25
TAIE	≤ 0.25
KAMY	≤ 0.25
RLHS	≤ 0.25
THTF	0.991
SFPM	≤ 0.25
RSPG	≤ 0.25
IAHL	≤ 0.25
NAHL	≤ 0.25
KAHL	≤ 0.25
QGHL	18.3
YAHL	≤ 0.25
KSHL	≤ 0.25
FFHL	≤ 0.25
QTHL	4.03
QAHL	16.7
THHL	2.02
TAHL	17.4
QSHL	13.5
KINI	≤ 0.25
SEPT	≤ 0.25
NNGF	≤ 0.25
LQLD	≤ 0.25

Variant	enrichment ratio
NKMF	≤ 0.25
QAHM	22.3
QAHK	≤ 0.25
QAQF	≤ 0.25
QLNF	≤ 0.25
QDHM	≤ 0.25
QANF	21
NQNF	≤ 0.25
YAHM	≤ 0.25
KANF	≤ 0.25
QAHF	15.5
NANF	≤ 0.25
QQNF	16.3
HNRG	≤ 0.25
WPAL	≤ 0.25
GSVC	≤ 0.25
LGSN	≤ 0.25
MHVR	≤ 0.25
WLSV	≤ 0.25
WRAR	≤ 0.25
KRNR	≤ 0.25
ECFS	≤ 0.25
ANNF	12.9
SLNF	1.82

Variant	enrichment ratio
YTNF	≤ 0.25
AINF	1.66
CTNF	≤ 0.25
AHNF	9.49
KYNF	≤ 0.25
ATNF	20.9
GTNF	≤ 0.25
STNF	12.6
TTNF	6.07
SCNF	14.3
PREH	≤ 0.25
GASC	≤ 0.25
FFHE	≤ 0.25
DQPT	≤ 0.25
LMDV	≤ 0.25
FSAH	0.363
SQND	≤ 0.25
IRPQ	≤ 0.25
YYNE	≤ 0.25
GEVM	13.6
GEVA	≤ 0.25
GEYY	≤ 0.25
GEVG	8.67
GEVY	15.9

Variant	enrichment ratio
GEGM	≤ 0.25
ISQH	≤ 0.25
HWRW	≤ 0.25
LGRG	≤ 0.25
HLTF	≤ 0.25
MNAM	1.4
GNAM	35.8
TNCK	≤ 0.25
TNAM	15.7
LNAM	≤ 0.25
GIRM	≤ 0.25
GIAM	33.4
GMGM	≤ 0.25
GMAM	24.3
GIMD	≤ 0.25
NNAM	≤ 0.25
GMTM	≤ 0.25
RPAK	≤ 0.25
YHSF	≤ 0.25
QLDG	≤ 0.25
PCCG	≤ 0.25
DCDI	≤ 0.25
YLVR	≤ 0.25
QLDF	≤ 0.25

Variant	enrichment ratio
IHCL	≤ 0.25
FHCR	≤ 0.25
VVAM	≤ 0.25
LQPE	≤ 0.25
YRAY	≤ 0.25
SGLI	16.2
SGDK	≤ 0.25
SGDN	≤ 0.25
SGLT	12.3
SGLA	8.41
SGNT	≤ 0.25
KDVP	≤ 0.25
RAKD	≤ 0.25
AQSI	18.6
TKSI	14.9
WISW	≤ 0.25
KKSI	≤ 0.25
TISR	6.92
ARSI	≤ 0.25
TISI	16.9
HKSI	≤ 0.25
TISK	3.65
ADSW	≤ 0.25
AISW	11.4

Variant	enrichment ratio
AQRK	≤ 0.25
SLDN	≤ 0.25
QVPH	≤ 0.25
WSQP	≤ 0.25
DYLR	≤ 0.25
WNLT	≤ 0.25
RHIF	≤ 0.25
HCDL	≤ 0.25
AKSI	22.7
WISI	≤ 0.25
AISI	22
AHSI	≤ 0.25
ADSI	≤ 0.25
AKDH	≤ 0.25
ENLY	≤ 0.25
RIVL	≤ 0.25
YQAH	≤ 0.25
TFMT	≤ 0.25
HGCK	≤ 0.25
LNLI	≤ 0.25
HGDK	≤ 0.25
HYLI	≤ 0.25
GILI	8.37
HGCS	≤ 0.25

Variant	enrichment ratio
HGCI	17.9
GVLA	4.95
GVLI	15.6
NVLI	≤ 0.25
GNLI	15.8
HGLI	13.3
LTRF	≤ 0.25
QPSN	≤ 0.25
PTQL	≤ 0.25
YSHY	≤ 0.25
WGLI	13.6
CFLI	≤ 0.25
QGLI	13.3
NGLI	2.73
CNHF	≤ 0.25
WGLA	≤ 0.25
WGLT	≤ 0.25
FFLI	≤ 0.25
QGDK	≤ 0.25
CNLI	12.7
RGLI	≤ 0.25
TGLI	12.2
VTWM	≤ 0.25
QDLV	≤ 0.25

Variant	enrichment ratio
WQPN	≤ 0.25
FGKS	≤ 0.25
TKLI	13
MGLI	14.4
MGDK	≤ 0.25
MKLI	3.78
NILI	0.917
YHLI	≤ 0.25
GGLI	11.9
AKLI	4.91
MGLS	5.14
PKIA	≤ 0.25
NPEC	≤ 0.25
DYPI	≤ 0.25
HHAA	≤ 0.25
VYEG	≤ 0.25
GTRK	≤ 0.25
AKAK	≤ 0.25
DHNF	≤ 0.25
WHAF	≤ 0.25
SGVA	19
SGVS	13
SGQH	11.9
SGVK	≤ 0.25

Variant	enrichment ratio
SGKH	≤ 0.25
SGGD	≤ 0.25
TGVN	5.82
SGWI	2.76
SGQN	≤ 0.25
SGVG	5.22
SGVN	16.8
SGPN	≤ 0.25
VDSY	≤ 0.25
ELCR	≤ 0.25
DCKP	≤ 0.25
MYPK	≤ 0.25
EFWG	≤ 0.25
AFDK	≤ 0.25
FLSH	≤ 0.25
MHCH	≤ 0.25
SEFH	4.4
EFPG	≤ 0.25
REIT	≤ 0.25
HGRF	≤ 0.25
SGVQ	20.5
SGWM	9.28
TGVQ	7.73
SGGG	≤ 0.25

Variant	enrichment ratio
SGVM	13.3
SGGM	8.79
HQTQ	≤ 0.25
KFHQ	≤ 0.25
PSSG	≤ 0.25
AGQH	≤ 0.25
HPFG	≤ 0.25
NWHP	≤ 0.25
LKHK	≤ 0.25
VSCM	13.1
NSCM	≤ 0.25
KCCM	≤ 0.25
TSCM	25.8
LCCM	≤ 0.25
VCCM	13.1
MMCM	≤ 0.25
FSCM	16.6
KSCM	≤ 0.25
VSCK	≤ 0.25
FCCM	≤ 0.25
RSCM	≤ 0.25
